Shown are actives, neighbours in structure and some others; about 3.6% of the full set was active somewhere.
Myeloid diff MLP = myeloid differentiation induction; calls only at 10 µM; 1% of 360,000 active; ER-HoxA9 myeloid progenitors, lysozyme-GFP differentiation, flow cytometry;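 active = normalized GFP-positive differentiation at or above the plate's own cutoff, the solvent-only control mean plus 3 SD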;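 note: cells exposed to compound for four days before flow analysis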
NRP1-CendR mod = alters CendR peptide binding to human NRP-1; inhibition, % at 25 µM; FAM-RPARPAR peptide binding to NRP-1, fluorescence polarization; 0.85% of 360,000 active;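 active = inhibition or corrected inhibition above about 18%, plus a signal ratio from 0.5 to 1.5, limit read from the data, passing the limit was not always enough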
CRFBP-R2 block = blocks CRF-induced signaling of the CRF-BP/CRF-R2 complex; HEK293 CRF-R2/CRF-BP, CRF-induced calcium fluorescence; inhibition, % at 11.8 µM; 0.59% of 350,000 active;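 active = inhibition of the ligand-induced calcium signal above about 50% at the single tested concentration, limit read from the data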
NadD block = NadD (S. aureus) enzyme inhibition | purified NadD enzyme, colorimetric absorbance read-out | inhibition, % at 20 µM | 0.78% of 360,000 active | AID 602399; in the data active = inhibition above about 26%
FAS-TE inh = FAS thioesterase (human) inhibition; P49327; recombinant FAS-TE, OMFH fluorogenic substrate, fluorescence endpoint; inhibition, % at 15 µM; 0.67% of 360,000 active; AID 602261;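 active = compounds whose normalised, plate-corrected inhibition of enzyme fluorescence in the single-dose primary screen is 50% or more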;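 note: 0% = DMSO with enzyme and 100% = substrate without enzyme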
FAS-TE conf = confirmation of human fatty acid synthase thioesterase inhibitors. 45% of 2,300 active. shares compounds with FAS-TE inh. AID 624325. inhibition, % at 15 µM. recombinant FAS-TE, OMFH fluorogenic substrate, fluorescence;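 active = compounds inhibiting the enzyme by at least 50% at 15 µM in any one of the replicates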;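 note: 0% = enzyme with DMSO only and 100% = wells lacking enzyme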
Numbers without * were called inactive; i = inactive; . = no result given; + = active, no number.

SMILES	Myeloid diff MLP	NRP1-CendR mod	CRFBP-R2 block	NadD block	FAS-TE inh	FAS-TE conf
Cc1cccc(C)c1N1CCN(C(c2ccnc3ccccc23)c2nnnn2-c2ccc3c(c2)OCCO3)CC1 (stereo not given)	i	10	.	17	79*	2
CCOc1cc(/C=C(\C#N)C(=O)Nc2ccccc2C(=O)O)ccc1OC(=O)c1ccc(C)cc1	i	-1	30	-4	80*	-8
COc1ccccc1NC(=O)c1ccc(S(=O)(=O)NCc2ccco2)cc1	i	5	0	-3	-1	.
O=C(COc1ccc2c3c(c(=O)oc2c1)CCC3)N1CCN(c2ccccc2)CC1	i	5	-36	2	50*	34*
CC(C)C[C@@]12C(=O)N(c3cccc(Cl)c3)C(=O)N1[C@H](c1ccc(Cl)cc1)[C@@H]1C(=O)N(C3CCCCC3)C(=O)[C@@H]12	i	2	-9	16	90*	28
N#C/C(=N/Nc1ccc([N+](=O)[O-])cc1)C(=N)N1CCCCC1	i	-21	25	-5	9	.
COc1ccc(S(=O)(=O)Nc2cc3c4c(c2)CC(=O)N4CCC3)cc1OC	i	12	21	-1	-12	.
O=C(CC1C[C@H](C(=O)N2CCOCC2)[C@@]2(CCC3CCCC3)c3[nH]c4ccccc4c3CCN2C1=O)NCCCn1ccnc1 (stereo not given in full)	i	5	-35	10	69*	64*
CCCCn1cnc2c(c(-c3ccccc3)c(-c3ccccc3)n2Cc2ccco2)c1=N	i	-9	-11	-9	-4	.
O=C(/C=C/c1cccc([N+](=O)[O-])c1)NCc1ccc2c(c1)OCO2	i	-3	0	-8	68*	82*
CCCN(CC(=O)Nc1cc(Cl)cc(Cl)c1)CC(=O)Nc1ccc(F)c(F)c1F	i	-17	-24	-1	51*	34
O=[N+]([O-])c1ccc(-n2nnnc2CN2CCOCC2)cc1	i	9	-4	-6	-6	.
CCn1c(=N)c(S(=O)(=O)c2ccccc2)cc2c(=O)n3ccccc3nc21	i	-19	4	-1	55*	35
Cc1c(CC(=O)NCCC(=O)O)c(=O)oc2cc3occ(-c4ccccc4)c3cc12	i	0	-10	-5	-4	.
CCOC(=O)Cc1csc(SCC(=O)NC2CCS(=O)(=O)C2)n1 (stereo not given)	i	9	-3	5	-13	.
COc1ccc(CNc2ccc3c(c2)CCC3)cc1Br	i	-16	5	5	3	.
CN(CCc1ccccc1)C(=O)CC1C(=O)NCCN1Cc1ccccn1 (stereo not given)	i	-2	-4	4	-5	.
CCN(C(=O)COC(=O)c1cc(-c2cccc3ccccc23)nc2ccccc12)C1CCS(=O)(=O)C1 (stereo not given)	i	-15	-29	-3	60*	32
COc1ccc(Cn2c(=O)sc3ccccc3c2=O)cc1	.	-7	-17	-3	32	.
COCCn1c(=NC(=O)c2ccc(S(=O)(=O)N3CCCc4ccccc43)cc2)sc2cc(S(C)(=O)=O)ccc21	+	-8	-13	14	84*	32*
CCc1nc2c(OCc3ccc(Cl)cc3)cccn2c1N(C=O)Cc1ccc(OC)cc1	i	0	.	6	54*	62*
O=C(Nc1nc(-c2ccccc2)c(C(=O)c2ccccc2)s1)c1ccc(S(=O)(=O)N2CCCC2)cc1	i	-2	-23	30	83*	22
CCN1C(=O)[C@H]2[C@@H](c3ccc(-c4ccc(OC)cc4)c(OC)c3)N[C@@](Cc3ccccc3)(C(=O)OC)[C@H]2C1=O	i	-3	-6	1	52*	23
Cc1nn(Cc2ccc(F)cc2)c2sc(C(=O)Nc3ccc(N4CCOCC4)cc3N3CCOCC3)cc12	i	-5	3	-5	52*	26
COc1ccc(Cl)cc1NC(=O)NC(C)c1ccncc1 (stereo not given)	i	4	17	2	-5	.
Cc1nc(N2CCN(S(=O)(=O)c3ccccc3C#N)CC2)c2c(-c3ccccc3)csc2n1	i	0	-12	18	83*	39

Bioassay records (PubChem BioAssay)
